High-throughput results as filed in PubChem BioAssay.
Sampled rows, rich in hits. Any-hit rate of the full collection: about 27%.
CYP2C19 inhib – blocks human cytochrome P450 2C19 | P33261 | CYP2C19 Supersomes, luciferin-H EGE luminescence, 30 min | inhibition, % at 5 µM | 96,000 tested, 21% active | AID 778;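 active means CYP2C19 inhibition above a set limit at 5 µM in the primary screen, cut at about 50% in these data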;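 further: plate controls were negative control wells for no effect and 2.5 mM tranylcypromine positive control for full effect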
Target sequence (P33261 whole entry, looked up): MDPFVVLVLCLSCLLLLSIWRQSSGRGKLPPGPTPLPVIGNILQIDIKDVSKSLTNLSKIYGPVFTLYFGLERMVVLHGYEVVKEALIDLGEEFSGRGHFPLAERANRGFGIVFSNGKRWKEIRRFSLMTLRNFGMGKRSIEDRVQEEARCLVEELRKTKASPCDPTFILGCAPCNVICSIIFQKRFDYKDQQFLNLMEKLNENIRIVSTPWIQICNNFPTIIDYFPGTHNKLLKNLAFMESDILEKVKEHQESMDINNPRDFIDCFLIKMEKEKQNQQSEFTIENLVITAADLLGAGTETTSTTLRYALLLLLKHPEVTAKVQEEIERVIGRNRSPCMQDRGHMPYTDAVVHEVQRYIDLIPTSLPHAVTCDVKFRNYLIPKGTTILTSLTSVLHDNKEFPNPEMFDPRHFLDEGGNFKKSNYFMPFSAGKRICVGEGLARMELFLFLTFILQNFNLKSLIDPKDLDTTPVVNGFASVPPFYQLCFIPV
CYP2C19 activ – activators of human cytochrome P450 2C19 | 96,000 tested, under 10 active | recombinant CYP2C19, luciferin-H EGE luminescence; active compounds read high; 0 = fully inhibited enzyme, 1 = untreated enzyme | activation factor at 5 µM;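 active means activation factor of at least 2 at 5 µM in the primary screen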;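 further: 0 = wells with 2.5 mM tranylcypromine and 1 = vehicle-only wells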
Cav32 inh – human Cav3.2 channel inhibition, primary screen; B-score at 10 µM; O95180; 100,000 tested, 4% active; Cav3.2-expressing cells, Fluo-4 calcium fluorescence FDSS; active compounds read low;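 active means single-dose well whose peak fluorescence ratio is a statistical outlier from its plate by either plate-standardised score or position-corrected B-score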
CYP2C9 act – activators of human CYP2C9; P11712; recombinant CYP2C9, luciferin-H conversion, luminescence; active compounds read high; factor 1 = untreated enzyme, 0 = blocked; activation factor at 5 µM; 96,000 tested, 1.4% active; AID 1024;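 active means activation factor of 2 or more for CYP2C9 at a 5 µM dose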;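 further: 0 = sulfaphenazole-blocked wells and 1 = vehicle-only wells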
CYP2C9 inh – blocks human cytochrome P450 2C9. 96,000 tested, 20% active. P11712. AID 777. CYP2C9 Supersomes, luciferin-H conversion, luminescence. inhibition, % at 5 µM;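 active means blocking of liver enzyme CYP2C9 beyond about 50% at 5 µM, limit read from the data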
* marks the source's active call; other numbers are inactive results; . = not tested or not shown.

SMILES	CYP2C19 inhib	CYP2C19 activ	Cav32 inh	CYP2C9 act	CYP2C9 inh
O=C1NCC(CN(c2ccccc2)c2ccccc2)O1 (stereo unspecified)	30.4	0.7	0.919	0.7	30.0
CCc1cccc(NC2c3ccccc3C(=O)N2c2ccc(C)cn2)c1 (stereo unspecified)	84.9*	0.2	-4.43*	0.5	50.5*
Cc1cc(C)nc(SCc2ccc3nonc3c2)n1	45.6	0.5	-2.15	0.8	23.3
C=CCn1c(SCC(=O)O)nnc1-c1ccccc1	.	.	0.114	.	.
COc1ccccc1N1CCN(Cc2ccsc2)CC1	40.5	0.6	-0.331	0.9	9.4
CC(=O)c1c(C)[nH]c(C(=O)N2CCN(C(=O)c3ccco3)CC2)c1C	-11.6	1.1	0.717	1.1	-8.7
CCc1cc(/C(Cc2cscn2)=N\O)c(O)cc1O	30.7	0.7	-0.459	0.6	39.2
CCOC(=O)CSc1nc(Nc2ccc3c(c2)OCO3)c2ccccc2n1	85.6*	0.1	-1.33	0	98.2*
CCC(=O)c1ccc(OCC(O)CN(CCc2ccccc2)Cc2ccccc2)cc1 (stereo unspecified)	52.9*	0.5	-3.84	0.3	70.4*
Cc1cc(-c2ccccc2)nc(N(C)NC(=O)c2c(F)cccc2F)c1S(C)(=O)=O	50.7*	0.5	-1.73	0.3	69.4*
COc1ccc2c3c(c(=O)oc2c1OCC(N)=O)CCCC3	11.1	0.9	0.11	2.5*	-145.2
Cc1nnc(SCc2cccc(CSc3nnc(C)s3)c2)s1	33.1	0.7	1	0.8	16.7
O=C(CCc1ccc(S(=O)(=O)N2CCOCC2)cc1)NCCCN1CCCC1=O	10.7	0.9	0.243	0.9	8.0
OC(COc1ccc2ccccc2c1)CN1CCCC1 (stereo unspecified)	-3.2	1	-3.69	0.9	5.1
O=C(NCc1ccco1)C1CCCN(S(=O)(=O)c2ccc(-n3cnnn3)cc2)C1 (stereo unspecified)	-2.9	1	-0.465	1.1	-5.6
CCN1C(=O)c2cccc3c(NC(=O)c4ccc(S(=O)(=O)N5CCOCC5)cc4)ccc1c23	38.4	0.6	1.23	0.3	73.7*
Cc1cc(C)cc(NC(=S)NCCN2CCOCC2)c1	.	.	0.0252	.	.
Cc1ccc(C(c2nnnn2C2CCCCC2)N2CCN3CCCC3C2)cc1 (stereo unspecified)	2.5	1	-0.132	1.2	-23.4
COc1ccc(CSc2nnnn2-c2ccccc2)cc1	96.4*	0	.	0.1	88.6*
COc1ccc(-c2nn(C)c(=O)c3ccccc23)cc1NC(=O)Cn1nc(-c2ccccc2)c2ccccc2c1=O	44.8	0.6	0.255	0.3	72.3*
CNc1nc(-c2ccccc2)cc(C(F)(F)F)c1C#N	20.6	0.8	-0.312	0.8	16.7
CC(=O)c1c(C)[nH]c(C(=O)OCC(=O)N2CCN(S(=O)(=O)c3ccc(C)cc3C)CC2)c1C	60.6*	0.4	-0.821	0.5	50.5*
CCOC(=O)CCSc1nc(C)c2ccccc2n1	20.5	0.8	-0.0822	1.4	-41.2
O=C(CSCc1ccc(Cl)cc1)Nc1cccc(C(=O)Nc2ccccc2C(=O)O)c1	34.0	0.7	-6.86*	0	97.5*
O=C(CN1CCN(Cc2ccccc2Cl)C1=O)N1CCCCCC1	58.8*	0.4	0.0622	1.5	-46.6
SMILES	CYP2C19 inhib	CYP2C19 activ	Cav32 inh	CYP2C9 act	CYP2C9 inh
CC(C)c1c(O)nc(SCc2ccccc2)[nH]c1=O	5.1	0.9	0.0128	0.5	52.3*
COC(=O)c1ccccc1NC(=O)CN1CCC(n2nnc3cc(F)ccc32)CC1	35.1	0.6	0.342	0.8	19.9
O=S(=O)(NCc1ccco1)c1ccc(S(=O)(=O)N2CCCCC2)cc1	.	.	-1.14	.	.
CCO[C@H]1OC(C(N)=O)=C[C@@H](C(C)(C)C)[C@@H]1CCCO	.	.	1.15	.	.
OC(CN1CCN(c2ccccn2)CC1)Cn1c2ccccc2c2ccccc21 (stereo unspecified)	57.4*	0.4	-2.62	0.5	54.5*
CCn1cnc2cc(NCc3nc4ccccc4n3C)ccc21	92.6*	0.1	0.674	0.6	40.7
N#Cc1c(C(F)(F)F)cc(-c2ccccc2)[nH]c1=O	-9.8	1.1	-2.8	0.4	57.8*
Cc1ccc(S(=O)(=O)NC2CCC(C(=O)O)CC2)cc1 (stereo unspecified)	32.7	0.7	0.693	0.8	17.6
Cc1ccc(S(=O)(=O)NCC(=O)OCc2nnc(-c3ccccc3)o2)cc1C	33.9	0.7	-0.257	0.8	20.7
Cc1ccc(S(=O)(=O)NC(CC(C)C)C(=O)Oc2ccc3c4c(c(=O)oc3c2)CCC4)cc1 (stereo unspecified)	31.4	0.7	-2.46	0.8	23.7
O=C(O)C1CCCCC1C(=O)Nc1cccc(C(=O)N2CCCCC2)c1 (stereo unspecified)	-3.0	1	-0.447	1	4.9
c1ccc(C(Cc2nc(-c3cccnc3)no2)c2ccccc2)cc1	96.8*	0	-1.1	0.5	53.1*
O=C(COc1ccc(S(=O)(=O)NC2CCCCC2)cc1)NC1CCCCC1	.	.	-3.34	.	.
CSc1ccccc1-n1nnnc1SCc1ccccc1	87.4*	0.1	-2.79	0.3	65.8*
COc1ccc(S(=O)(=O)N2CCCC(C(=O)N3CCOCC3)C2)cc1C (stereo unspecified)	35.7	0.6	0.0181	2.2*	-116.3
CC(C)C1N(C(=O)CN2CCCC2)CCN1S(=O)(=O)c1ccccc1 (stereo unspecified)	5.8	0.9	0.532	1	-1.3
CCOc1ccc(NC(=O)CSc2nnc(Cc3cccn3C)n2-c2ccc(F)cc2)cc1	12.1	0.9	-7.43*	0.6	35.8
Cc1cc(NC(c2cccnc2)c2c(C)[nH]c3ccccc23)no1 (stereo unspecified)	62.5*	0.4	-0.236	1	3.6
C=CCn1c(-c2ccccc2)c[nH]c1=S	70.2*	0.3	-0.118	0.8	23.4
COCCOC(=O)C1=C(C)NC(SCC(=O)NC(C)(C)C)=C(C#N)C1c1ccco1 (stereo unspecified)	82.0*	0.2	-0.504	0.1	86.2*
Cc1nnc(SCc2ccc3c(c2)OCO3)s1	69.4*	0.3	-0.963	0.5	54.7*
CC1(c2nnc(-c3ccc(F)cc3)o2)CC(c2ccc([N+](=O)[O-])cc2)=NO1 (stereo unspecified)	.	.	-0.0391	.	.
Cc1ccc(N2C(=O)CC(n3nc(C)cc3C)C2=O)cc1 (stereo unspecified)	4.3	1	0.111	1.2	-24.8
COc1ccc(CCNC(=O)CSc2nc(-c3ccco3)cc(C(F)(F)F)n2)cc1	57.9*	0.4	-0.0153	0.3	68.9*
O=C(NC(=S)Nc1ccc2[nH]ncc2c1)c1ccccc1	99.4*	0	-0.323	0	95.2*
SMILES	CYP2C19 inhib	CYP2C19 activ	Cav32 inh	CYP2C9 act	CYP2C9 inh
O/N=C1/CCc2nonc2/C1=N/O	-11.3	1.1	-0.00884	1.1	-5.1
COc1cc(C)nc2nc(SCc3ccccc3)nn12	23.4	0.8	-0.48	1.3	-32.1
CCN1CCN(S(=O)(=O)c2ccc(S(=O)(=O)N(CC)Cc3ccccc3)cc2)CC1	46.6	0.5	-0.793	0.9	5.5
CN1CCN(C(=O)C2CCCCC2C(=O)O)CC1 (stereo unspecified)	-1.1	1	0.5	1.1	-14.6
OC(COc1ccc2cc(Br)ccc2c1)CN1CCCC1 (stereo unspecified)	-3.8	1	-0.213	1.9	-91.2
COc1ccc(OC)c(C2CC(=O)C(C)C(c3cc(OC)ccc3OC)N2)c1 (stereo unspecified)	35.1	0.6	1.23	0.2	75.6*
O=C(Cn1cc(C(=O)C2CC2)c2ccccc21)NCc1ccc2c(c1)OCO2	81.4*	0.2	-0.754	0.7	31.5
